# TRHR agonist = qHTS for Small Molecule Agonists and Allosteric Enhancers of Human TRH Receptor: Primary Screen for Agonists. Thyrotropin-releasing hormone receptor (Homo sapiens), P34981. activation, % at 2 µM. 360,000 tested, 0.18% active. TRHR cells, calcium flux fluo-8, FDSS agonist mode; note: 0% is about no effect
# Target sequence (P34981 whole entry, looked up): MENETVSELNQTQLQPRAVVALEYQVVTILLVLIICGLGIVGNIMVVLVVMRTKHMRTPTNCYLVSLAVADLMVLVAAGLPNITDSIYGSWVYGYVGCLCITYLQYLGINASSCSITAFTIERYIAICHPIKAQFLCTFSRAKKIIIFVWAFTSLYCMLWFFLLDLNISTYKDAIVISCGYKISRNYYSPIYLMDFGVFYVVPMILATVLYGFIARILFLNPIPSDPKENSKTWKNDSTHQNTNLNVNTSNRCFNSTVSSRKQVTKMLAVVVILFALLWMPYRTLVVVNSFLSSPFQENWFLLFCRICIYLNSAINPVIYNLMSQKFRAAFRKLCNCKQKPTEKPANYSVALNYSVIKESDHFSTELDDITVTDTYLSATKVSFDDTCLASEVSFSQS
#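 Read-out: compound-evoked intracellular calcium rise in TRHR cells, fluo-8 dye, kinetic FDSS fluorescence at 1 s/cycle following a 10-cycle baseline. Cells cultured overnight before dye loading (30 min–1.5 h, RT).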
# D1 PAM = Potentiators of Human D1 Dopamine Receptor: qHTS | potentiation, % at 10 µM | 360,000 tested, 0.036% active | HEK293 TREx D1 cells, calcium flux, dopamine EC20 potentiation | D(1A) dopamine receptor (Homo sapiens), P21728 | AID 504651, 2011; in the data active = potentiation above about 30%; note: 0% is about no effect
# D1 agonist = Allosteric Agonists of the Human D1 Dopamine Receptor: qHTS. D(1A) dopamine receptor (Homo sapiens), P21728. HEK293 T-REx D1 cells, calcium flux, agonist mode. activation, % at 2 µM. 360,000 tested, 1% active; note: 0% is about no effect
#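 Inducible HEK293 T-REx D1 cells, force-coupled to calcium signalling, were plated at 4000 cells/well with tetracycline and held overnight at 30 C. After no-wash calcium dye loading, compound-evoked calcium rise over 180 s flagged agonists.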
# D1 antag = Antagonist of Human D 1 Dopamine Receptor: qHTS; 360,000 tested, 3.2% active; AID 504652, 2011; HEK293 TREx D1 cells, calcium flux, dopamine EC80; stronger effect = lower value; D(1A) dopamine receptor (Homo sapiens), P21728; activity change, negative = inhibition, % at 10 µM; in the data active = activity change below about -30%; note: % is set by controls: 0 for no effect and ±100 for the full control effect
#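 Inducible Hek293 Trex D1 cells (tetracycline, overnight, 30 C). Calcium dye 30–90 min RT. Antagonist mode: EC80 dopamine added after 180 s compound read.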
# TRHR enhancer = qHTS for Small Molecule Agonists and Allosteric Enhancers of Human TRH Receptor: Primary Screen for Enhancers. Thyrotropin-releasing hormone receptor (Homo sapiens), P34981. enhancement, % at 2 µM. 360,000 tested, 0.66% active. TRHR cells, fluo-8 calcium fluorescence, EC20 TRH enhancement; in the data active = enhancement above about 30%; note: 0% is about no effect
#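 TRHR-expressing cells loaded with fluo-8 calcium dye were read kinetically (ex 480/em 530) during compound addition, then stimulated with an EC20 of TRH (10 nM final). Enhancement of the Gq-mediated intracellular calcium response was scored.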
# * marks the source's active call; other numbers are inactive results; nt = no result shown. Hits are enriched below; roughly 4.7% of the tested compounds scored in any of these assays. Cut-off read from the data, not from the text of the source, unless noted: active = activation above about 30%; inactive = the rest.
SMILES,TRHR agonist,D1 PAM,D1 agonist,D1 antag,TRHR enhancer
CC1CCCCN1S(=O)(=O)c1cc2c3c(c1)CC(=O)N3CCC2 (stereo not given),0,1,-1,nt,32*
Cc1cc(Nc2cccc(C(F)(F)F)c2)nc2ccc(NC(=O)c3cncc(Br)c3)cc12,-1,-4,2,-20,2
CCO/N=C(\C)c1c(O)cc(C(C)C)n(-c2ccccc2)c1=O,0,-4,1,-36*,3
CCc1ccc2c(c1)-c1ccccc1S(=O)(=O)N2CC(=O)N1CCCCC1,0,1,4,-1,-8
COc1ccc(Cn2c(O)c(C=Nc3ccc(OC)cc3)c3ccccc3c2=O)cc1,1,2,2,5,-4
c1ccc(CN2CCN(CCOCCOc3cccc4ccccc34)CC2)cc1,1,-9,22,-43*,10
CCC(=O)N1CC2(CC(c3cccc(NC(=O)COc4ccc(Cl)cc4)c3)=NO2)C[C@@H]1C(N)=O (stereo not given in full),0,6,3,-53*,0
Cc1nc2ccccn2c(=O)c1NC(=O)c1ccc(F)c(F)c1,0,-3,2,-7,-4
O=C1c2cccnc2Nc2ccccc2N1CCCF,0,-3,0,-33*,-2
CCCCn1cc(S(=O)(=O)c2ccc(CC)cc2)c(=O)c2cc(F)c(N3CCOCC3)cc21,0,1,1,9,8
COc1ccccc1NS(=O)(=O)c1ccc(C(=O)NCc2ccncc2)cc1,0,6,-1,-26,3
COC(=O)c1cccc(Nc2c(-c3ccc(O)c(OC)c3)nc3nc[nH]n23)c1,0,-2,1,-10,2
Cc1ccc2c(c1)N(CC(=O)Nc1ccccc1C(F)(F)F)C(=O)c1cccnc1O2,-1,-4,1,-10,11
C/C(CC(=O)Nc1ccc(C)c(Cl)c1)=N\NC(=O)c1cccc(O)c1,0,-1,1,0,32*
Cc1ccnn1CC(=O)N/N=C/c1ccc2c(c1)OCO2,-1,-4,3,-47*,1
CC(=NCCc1c(C)[nH]c2ccc(OCc3ccccc3)cc12)C1=C(O)CC(c2ccccc2)CC1=O (stereo not given),1,2,9,-31*,2
Cc1cccc(NC(=O)Cn2c(SCC(=O)NCc3ccccc3)nc3ccccc32)c1C,0,1,4,-14,-2
CN(CC(=O)Nc1ccc(Cl)c(C(F)(F)F)c1)C(=O)c1cccs1,0,-10,12,-51*,1
Cc1cccc(-c2c3c(=O)n(C)c(=O)n(C)c3c3cnc4ccccc4n23)c1,0,-6,0,-12,1
Cc1cc(C)n(C2CC(=O)N(c3cc(Cl)cc(Cl)c3)C2=O)n1 (stereo not given),0,-3,0,-2,4
Cc1cc2oc(C(=O)N(Cc3ccccc3)C3CCS(=O)(=O)C3)cc(=O)c2cc1C (stereo not given),0,3,0,-7,6
CCc1ccccc1S(=O)(=O)Cc1ccc(C(=O)NCCc2ccc(C)cc2)o1,1,1,3,-7,4
CCc1cc2c(=O)[nH]c(Cc3ccccc3)nc2s1,0,-1,2,-3,-2
Cc1cc(C)c2oc(-c3cccc(NC(=O)c4ccco4)c3)nc2c1,1,1,3,-46*,-9
O=C1CC(c2ccc(Cl)c([N+](=O)[O-])c2)c2ccc3ccccc3c2N1 (stereo not given),-3,1,6,6,37*
SMILES,TRHR agonist,D1 PAM,D1 agonist,D1 antag,TRHR enhancer
CCC(COC)NC(=O)CCc1nnc(Cc2c[nH]c3ccccc23)o1 (stereo not given),1,1,1,2,1
O=C(CSc1nc2ccccc2c(=O)n1NC(=O)Cc1ccccc1)NCc1ccccc1,0,-9,6,-32*,-4
O=C(c1ccc2c(c1)OCO2)C1CCCN(Cc2cc(F)ccc2-n2cccn2)C1 (stereo not given),-1,-10,1,-36*,-2
N#Cc1c(-c2ccc(Cl)cc2)ccn2nc(C3CCCCC3)nc12,2,-4,-3,-31*,-4
COc1ccc(/C=C/C(=O)NCC(=O)N/N=C(/C)c2ccco2)cc1,0,-1,0,2,1
COc1ccc(-c2cc(C(=O)N3CC4(C)CC3CC(C)(C)C4)no2)cc1OC (stereo not given),0,1,4,8,1
Cc1cc(C)cc(C(=O)NC(=S)Nc2ccc(-c3cc4ccccc4oc3=O)cc2)c1,0,-10,0,-57*,1
Cc1ccc(-c2nc3ccccc3[nH]2)s1,-1,1,2,1,35*
CCC(Sc1nc2ncccc2[nH]1)C(=O)NC1CCC(C)CC1 (stereo not given),1,-3,0,7,11
Cc1ccc(-n2c(=O)c3ccc(C(=O)NCc4ccco4)cc3n(Cc3ccccc3Cl)c2=O)cc1,1,2,0,-4,1
Cc1ccc(C2=NN(C(=O)CSc3nnnn3C)C(c3ccco3)C2)cc1 (stereo not given),0,nt,1,1,0
Cc1ccc(C(=O)N/N=C/C=C/c2ccccc2)cc1,1,-1,8,-36*,-2
Cc1sc2ncnc(NCC3CCCO3)c2c1C (stereo not given),0,-5,12,-30*,2
COc1ccc(C(=O)OCc2cc(=O)n3c(C)csc3n2)cc1F,1,-8,5,-12,2
O=C(NCc1ccc2c(c1)OCO2)c1cccc(S(=O)(=O)N2CCCC2)c1,0,-2,0,8,-1
Cc1c2cnn(CC(=O)NC(C)C)c(=O)c2c(C)n1Cc1ccccc1Cl,0,-2,2,-31*,-3

# From PubChem
